This passage reports largest response in the series, negative = inhibition and Potency results from PubChem BioAssay AID1490 (National Center for Advancing Translational Sciences (NCATS), 2009).

Among all 310,000 compounds or so, about 11,000 (3.5%) were called active. About 4% were inconclusive and are not listed. Only a selection was taken, and actives are over-represented in it overall. Unmarked numbers belong to inactive results. Calls come from the whole dose curve; as a rule, active = well fitted inhibition curve with a large enough effect; inconclusive = small, poorly fitted or top-dose-only effect, or another doubt; inactive = no such curve, though single readings can be large or run the other way.
Potency is the fitted concentration of half-maximal effect.

The experiment concerns the target 4'-phosphopantetheinyl transferase ffp (Bacillus subtilis) (UniProt Q9F4F7). The experiment can be described thus: qHTS Assay for Inhibitors of Bacillus subtilis Sfp phosphopantetheinyl transferase (PPTase).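 For largest response in the series, negative = inhibition: 0% = enzyme reaction without inhibitor and -100% = no enzyme wells.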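 Note: the enzyme is Sfp with the accession as filed and its product quenches rhodamine fluorescence.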 The following applies: Biochemical Sfp PPTase activity. In a few lines:
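Buffer: 50 mM Hepes-Na pH 7.6, 10 mM MgCl2, 0.01% Nonidet P-40, 0.01% BSA. Enzyme 15 nM, pre-exposed to compound 15 min; substrates then added and fluorescence change tracked over 30 min.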
On to `CC(C)=C1SC(N2CCN(c3cccc(C)c3)CC2)=NC1=O`, for which the largest response in the series, negative = inhibition is -3.03%. Still for that read-out and setting: as for `Cc1cc(C)nc(N/N=C/c2ccncc2)n1`, the figure is -9.4%. `C=CCn1c(CSc2nc3ccccc3s2)nnc1SCC(=O)NCc1ccco1`: the Potency is 15.8 µM (active). For the compound `CC(=O)c1sc(NC(=O)C2=NN(c3ccccc3)C(=O)CC2)nc1C`, the Potency was 79.4 µM (active). Take `Cc1cccc(-n2c(N)c(C(=O)N3CCN(C)CC3)sc2=S)c1`: the Potency was 3.55 µM (active). With `CCC(C(=O)NCCC(C)C)N(Cc1ccccc1Cl)C(=O)c1snc(C(N)=O)c1N` (stereo not given), the largest response in the series, negative = inhibition is 7.3%. For the compound `COC(=O)c1c(-c2ccc(C)cc2)csc1N`, the Potency was 44.7 µM (active). On to `CCn1c(COc2ccccc2)nnc1SCC(=O)NCc1ccco1`, for which the largest response in the series, negative = inhibition was 21.1%. With `CCN(CC)S(=O)(=O)c1cccc(-c2n[nH]c(=S)n2/N=C/c2ccc(C(=O)OC)cc2)c1`, the Potency was 50.1 µM (active). For the compound `N#C/C(=C/c1ccc(-c2ccccc2[N+](=O)[O-])o1)C(=O)NCCN1CCCCC1`, the largest response in the series, negative = inhibition is -17.3%. Regarding `CC(=O)Nc1ccc(/C=N/NC(=O)c2cccs2)cc1`, the largest response in the series, negative = inhibition is 9.99%. As to `CC(C)=CCCC(C)CN1CCC(n2nccc2NC(=O)c2ccccc2)CC1` (stereo not given), the largest response in the series, negative = inhibition was 9.72%. Turning to `FC(F)(F)c1nnc2c3ccccc3c(Cl)nn12`, the largest response in the series, negative = inhibition was 10.4%.

In the case of `COc1ccccc1N1CCN(CC(=O)NC(=O)NCc2ccco2)CC1`, the largest response in the series, negative = inhibition was 7.58%. Turning to `S=c1[nH]nc(-c2ccco2)n1/N=C/c1ccc(Br)s1`, the largest response in the series, negative = inhibition was -25.9%. On the same count and under the same terms, then `O=c1oc2ccccc2c(CNc2ccccc2)c1[N+](=O)[O-]`, with 5.08%; and `CCOC(OCC)OCC`, with -10.1%; and `Cc1ccc(C(CNC(=O)Nc2ccccc2)N2CCN(C)CC2)cc1` (stereo not given), with 6.82%. On the same count and under the same terms, as for `Cc1ccccc1C(=O)Nc1ccc(N2CCCCCC2)cc1`, the figure is -8.31%; as for `FC(F)(F)c1cccc(Nc2ncnc3ccccc23)c1`, 5.92%.

With `CCCn1c(SCC(N)=O)nnc1C(C)C`, the largest response in the series, negative = inhibition was 10.5%. Turning to `CSc1ccccc1NC(=O)c1cc(C2CC2)on1`, the Potency is 17.8 µM (active). As to `O=C(CSc1ccc2nnc(-c3ccccc3)n2n1)N1CCCc2ccccc21`, the Potency is 8.91 µM (active).

With `Cc1ccc(C2SCC(=O)N2c2ccccc2)cc1` (stereo not given), the largest response in the series, negative = inhibition is -9.8%. Same read-out and setting: as for `CCc1ccc(Oc2coc3cc(O)ccc3c2=O)cc1`, the figure is 12.7%; as for `CCOC(=O)C1(C)NC(c2ccco2)C2C(=O)N(c3ccccc3)C(=O)C21` (stereo not given), 27.2%. With `CN(C)c1ccc(NC(=O)CN2C3CCCC2CC(NC(=O)c2ccccc2)C3)cc1` (stereo not given), the largest response in the series, negative = inhibition is -10%. Turning to `OC(CNCC1CCCO1)Cn1c2ccc(Br)cc2c2cc(Br)ccc21` (stereo not given), the Potency was 22.4 µM (active). For `CN(C)CCCNC(=S)N1CCN(c2nc(-c3ccccc3)cs2)CC1`, the largest response in the series, negative = inhibition was -3.69%. On the same count and under the same terms, then `Cc1ccccc1NC(=O)Cn1cc(C(=O)C2CC2)c2ccccc21`, with 16.6%; and `COc1cccc(CNC(=O)C2CCCN(c3ncnc4c3nc3n4CCCCC3)C2)c1` (stereo not given), with 3.29%.

On to `CN(C)c1nc(Nc2ccc(Cl)c(Cl)c2)nc(N(C)C)n1`, for which the largest response in the series, negative = inhibition was 3.3%. Regarding `CCc1ccc(NC(=O)Cn2nnc(C(=O)NCc3ccc(OC)cc3)c2N)cc1`, the largest response in the series, negative = inhibition is 4.14%.

As for `CS(=O)(=O)n1nc(-c2ccco2)nc1N`, the largest response in the series, negative = inhibition was 23.7%. Same read-out and setting: then `CCN(CC)c1ccc(/C=N/Nc2nc(C)cc(C)n2)c(O)c1`, with -14.7%. The same measure, in the same setting: then `CCOc1ccc(S(=O)(=O)NCC2CCCO2)cc1` (stereo not given), with 12.6%. For the compound `CCN(CC)c1ccc(C(=O)N/N=C(\C)c2cccc(OC)c2)cc1`, the largest response in the series, negative = inhibition was -1.28%. Still for that read-out and setting: then `CCOc1ccc2[nH]c(=O)c(CN(CCCO)S(=O)(=O)c3ccc(F)cc3)cc2c1`, with 2.06%.

In the case of `COc1ccc(C(=O)n2nc(C)c(Br)c2C)cc1OC`, the largest response in the series, negative = inhibition was 16.8%.

As for `Cc1cc(=O)[nH]c(N/N=C/c2ccc3c(c2)OCCO3)n1`, the Potency is 56.2 µM (active). Same read-out and setting: as for `CC(C)CCN1NC2(CCC(C)CC2)NC1=S` (stereo not given), the figure is 79.4 µM (active).

Regarding `COc1ccc(NC(=O)c2cc(-c3cc(OC)c(OC)c(OC)c3)nc3ccccc23)c(OC)c1`, the largest response in the series, negative = inhibition was 1.5%.

In the case of `COc1ccc(N2CCN(Cc3cc(=O)oc4ccc5ccccc5c34)CC2)cc1`, the largest response in the series, negative = inhibition is 4.08%. Still for that read-out and setting: then `COc1ccc2c3c1OC1CC(O)C=C[C@@]31CCN(C)C2` (stereo not given in full), with 17%; and `COc1cccc(CN2CCN(Cc3ccc4cccc(F)c4n3)CC2CCO)c1` (stereo not given), with 13.8%. Regarding `COc1ccccc1NC(=O)c1ccc(N2CC3CC(C2)c2cccc(=O)n2C3)c(NC(=O)c2cccnc2)c1` (stereo not given), the Potency was 31.6 µM (active). On to `COc1ccc(C)cc1N(CC(=O)NC(C)c1ccccc1)S(C)(=O)=O` (stereo not given), for which the largest response in the series, negative = inhibition was 4.53%.

Take `COC(=O)c1ccccc1NC(=S)NC(=O)c1ccccc1F`: the largest response in the series, negative = inhibition is 10.1%. As for `COc1ccccc1NC(=O)CCN1CCN(c2ccc(Cl)cc2)CC1`, the largest response in the series, negative = inhibition is 3.28%. Still for that read-out and setting: then `CCn1c(=O)c(=O)[nH]c2c(=O)oc3ccc(S(=O)(=O)Nc4ccc(OC)cc4)cc3c21`, with 5.45%; and `COc1ccc(N2C(=O)CC(N3CCC(C(N)=O)CC3)C2=O)cc1` (stereo not given), with -13.3%; and `COc1ccc(CCNc2nc(-c3cccc(NC(C)=O)c3)cs2)cc1OC`, with -23.9%. Consider `CCOC(=O)c1c(C)[nH]c(=S)c(C#N)c1-c1ccccc1`, for which the Potency was 79.4 µM (active). Turning to `Cn1nc(-c2ccccc2)c2cc([N+](=O)[O-])ccc21`, the largest response in the series, negative = inhibition was 15.4%.

`Cc1cccc(CNc2cc(-c3ccccc3Cl)ncn2)c1`: the largest response in the series, negative = inhibition is 20.2%. Still for that read-out and setting: then `COc1ccc(N2C(=O)CC(SC(C)C)C2=O)cc1` (stereo not given), with 7.97%; and `COc1ccc(NC(=O)CCS(=O)(=O)c2cc3c(cc2Cl)NC(=O)CO3)cc1OC`, with 8.75%. For the compound `Cn1c2ccccc2c(=O)c2c(O)cccc21`, the largest response in the series, negative = inhibition was 1.81%. Take `CCCSc1nc(NCc2ccco2)c2c3c(sc2n1)COC(C)(CC)C3` (stereo not given): the largest response in the series, negative = inhibition is -1.25%. Still for that read-out and setting: as for `CCN1CCCC1CNC(=O)c1cc2cc(OC)c(OC)cc2[nH]1` (stereo not given), the figure is 18.4%.
